In PubChem BioAssay:
“And” between values parts separate entries of the source, which are not always exact repeats. Identical values can stand only once. The source made the active and inactive calls.

Experiments:
[1] = tested on: Plasmodium falciparum Sir2 (PF13_0152, Sir2A); test: pfSir2 binders on small-molecule microarrays, primary screen, biochemical, small-molecule microarray, 635 nm fluorescence (AID 1098); conditions: small-molecule microarray binding, fluorescence 635 nm; higher = more signal;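 also: score merges spot fluorescence intensity with its signal-to-noise ratio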
[2] = small-molecule microarray binders of probe aDKK1, primary screen, biochemical, biotinylated probe, 635/667 nm fluorescence (AID 1099); conditions: higher = more signal;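 also: score merges 667nm spot fluorescence with signal to noise across triplicate slides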
[3] = small-molecule microarray binders of probe aCHRDL2, primary screen, biochemical, biotinylated probe, 635/667 nm fluorescence (AID 1100); conditions: higher = more signal
[4] = splicing luciferase reporter signal modulators, primary screen, spliceosome inhibition project, cell-based, HEK293, splice +/- reporter (AID 1101); conditions: luminescence, 24 h, higher = more signal, called active from +8 up or from −8 down;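 also: HEK293 cells carrying a splicing-competent luciferase reporter gene; test concentration not given here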
[5] = target: Fibroblast growth factor 10 (Homo sapiens) (UniProt O15520); test: FGF10 binders on small-molecule microarrays, primary screen, biochemical, small-molecule microarray, 635 nm fluorescence (AID 1102); conditions: FGF10 binding, fluorescence 635 nm, higher = more signal
[6] = tested on: glycogen synthase kinase-3 (GSK3A per assay name; protocol says GSK3B); test: GSK3 binders on small-molecule microarrays, primary screen, biochemical, small-molecule microarray, 635 nm fluorescence, GSK3A (AID 1103); conditions: small-molecule microarray binding, fluorescence 635 nm; higher = more signal; also: the record names both GSK3A and GSK3B
[7] = target: Epidermal growth factor receptor (Homo sapiens) (UniProt P00533); test: EGFR binders on small-molecule microarrays, primary screen, biochemical, small-molecule microarray, 635 nm fluorescence (AID 1104); conditions: EGFR binding, higher = more signal;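 also: score merges 667 nm emission intensity with spot signal to noise over triplicate slides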
[8] = target: Follistatin-related protein 3 (Homo sapiens) (UniProt O95633); test: FSTL3 binders on small-molecule microarrays, primary screen, biochemical, small-molecule microarray, 635 nm fluorescence (AID 1105); conditions: FSTL3 binding, higher = more signal;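 also: score merges emission near 667 nm and signal to noise per printed spot across three slides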
[9] = target: Dickkopf-related protein 1 (Homo sapiens) (UniProt O94907); test: DKK1 binders on small-molecule microarrays, primary screen, biochemical, small-molecule microarray, 635 nm fluorescence scan (AID 1106); conditions: DKK1 binding, higher = more signal;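 also: score merges emission near 667 nm with signal to noise over three replicate slides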
[10] = tested on: Inhibin beta A chain (activin A); test: INHBA (activin A) binders on microarrays, primary screen, biochemical, small-molecule microarray, 635 nm fluorescence scan (AID 1107); conditions: small-molecule microarray binding, higher = more signal;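 also: mouse activin A protein probed at 4.33 µg/mL on printed slides; score merges bound-protein fluorescence near 667 nm with spot signal-to-noise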
[11] = tested on: Human papillomavirus type 1a protein E7 (residues 44-93); test: HPV1a E7 fragment binders on microarrays, primary screen, biochemical, small-molecule microarray, residues 44-93, 635 nm fluorescence (AID 1108); conditions: small-molecule microarray binding, fluorescence 635 nm; higher = more signal;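 also: E7 fragment applied at 1 µg/mL in TBST for 1 h at 4 C; score combines spot fluorescence with its signal to noise ratio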
[12] = modulators of HCV replicon luciferase signal, primary screen, HCV replication inhibitor project, Huh7 cells, luciferase reporter (AID 1109); conditions: 48 h, higher = more signal;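 also: huh7 hepatoma cells harbouring a luciferase neomycin HCV replicon reporter; luciferase luminescence as measure of HCV replicon replication; test concentration not given here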
[13] = target: Left-right determination factor 2 (Homo sapiens) (UniProt O00292); test: LEFTY2 binders on small-molecule microarrays, primary screen, biochemical, small-molecule microarray, 635 nm fluorescence scan (AID 1110); conditions: LEFTY2 binding, higher = more signal
[14] = target: Calmodulin-1 (Homo sapiens) (UniProt P0DP23); test: CALM1 binders on microarrays, EGTA buffer, profiling panel, biochemical, small-molecule microarray, Cy5-labelled CALM1 (AID 1111); conditions: Cy5-CALM1 binding fluorescence, higher = more signal;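 also: labelled calmodulin applied in Tris saline Tween buffer holding calcium plus EGTA and DTT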
[15] = target: Calmodulin-1 (Homo sapiens) (UniProt P0DP23); test: calcium-bound CALM1 binders on microarrays, profiling panel, artefact control for SMM control-protein annotation, biochemical, small-molecule microarray, Cy5-labelled CALM1, plus calcium (AID 1112); conditions: Cy5-CALM1 binding fluorescence, higher = more signal;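 also: score merges spot fluorescence with signal to noise from triplicate slides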
[16] = small-molecule microarray binders of probe aWnt5a, primary screen, biochemical, biotinylated probe, 635/667 nm fluorescence (AID 1113); conditions: higher = more signal;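 also: score merges 667 nm fluorescence intensity with signal-to-noise per printed feature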
[17] = small-molecule microarray binders of probe aShh, primary screen, biochemical, biotinylated probe, 635/667 nm fluorescence (AID 1114); conditions: higher = more signal;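 also: probe is biotin-labelled aShh protein from a stem cell growth factor screen; measures binding of labelled protein to compounds printed on the slide; score merges feature fluorescence at 667 nm with signal-to-noise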
[18] = small-molecule microarray binders of probe aNog, primary screen, biochemical, biotinylated probe, 635/667 nm fluorescence (AID 1115); conditions: higher = more signal;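 also: probe is biotinylated aNog protein used at 0.15 µg/mL for 1 h at 4 C; z-score combines 667 nm fluorescence of each spot with its signal to noise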
[19] = target: Torsin-1A-interacting protein 1 (Homo sapiens) (UniProt Q5JTV8); test: LAP1 binders from COS7 cell lysate, primary screen, small-molecule microarray, 635/667 nm fluorescence (AID 1116); conditions: COS7-hLAP1 lysate binding, 635 nm fluorescence, higher = more signal
[20] = target: Alpha-bungarotoxin (Bungarus multicinctus) (UniProt P60615); test: alpha-bungarotoxin binders on microarray, profiling panel, artefact control for SMM control protein annotation, biochemical, small-molecule microarray, Alexa647 label, 635/667 nm fluorescence (AID 1117); conditions: alpha-BTX-A647 binding fluorescence, higher = more signal
Chain of Alpha-bungarotoxin (Bungarus multicinctus) (P60615 whole entry, looked up): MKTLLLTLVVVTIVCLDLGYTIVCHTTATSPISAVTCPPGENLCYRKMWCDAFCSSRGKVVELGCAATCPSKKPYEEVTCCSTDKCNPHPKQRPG

Chain of Follistatin-related protein 3 (Homo sapiens) (O95633 whole entry, looked up): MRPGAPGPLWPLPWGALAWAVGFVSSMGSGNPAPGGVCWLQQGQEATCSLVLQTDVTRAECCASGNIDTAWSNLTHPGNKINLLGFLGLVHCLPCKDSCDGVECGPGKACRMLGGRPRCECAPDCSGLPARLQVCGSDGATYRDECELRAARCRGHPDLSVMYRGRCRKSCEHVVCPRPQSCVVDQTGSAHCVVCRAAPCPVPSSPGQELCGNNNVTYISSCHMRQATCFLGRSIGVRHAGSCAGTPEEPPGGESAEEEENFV
Chain of Left-right determination factor 2 (Homo sapiens) (O00292 whole entry, looked up): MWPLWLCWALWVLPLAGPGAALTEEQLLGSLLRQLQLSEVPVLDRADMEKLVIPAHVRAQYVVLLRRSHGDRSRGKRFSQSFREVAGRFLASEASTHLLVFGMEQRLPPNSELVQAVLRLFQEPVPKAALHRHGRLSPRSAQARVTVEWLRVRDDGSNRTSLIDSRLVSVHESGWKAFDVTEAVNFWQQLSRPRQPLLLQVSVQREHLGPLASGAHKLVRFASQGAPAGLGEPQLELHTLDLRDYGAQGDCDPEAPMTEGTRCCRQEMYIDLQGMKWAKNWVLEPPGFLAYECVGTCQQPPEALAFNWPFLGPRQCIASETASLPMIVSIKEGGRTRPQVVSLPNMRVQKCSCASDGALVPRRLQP
Chain of Dickkopf-related protein 1 (Homo sapiens) (O94907 whole entry, looked up): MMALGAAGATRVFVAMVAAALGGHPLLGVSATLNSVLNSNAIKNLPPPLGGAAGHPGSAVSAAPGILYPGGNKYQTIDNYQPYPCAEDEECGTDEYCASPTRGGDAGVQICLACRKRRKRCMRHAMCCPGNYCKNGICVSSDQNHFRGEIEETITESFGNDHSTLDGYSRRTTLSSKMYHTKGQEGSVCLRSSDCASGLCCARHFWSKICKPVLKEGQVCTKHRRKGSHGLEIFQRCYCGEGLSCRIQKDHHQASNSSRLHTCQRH
Chain of Epidermal growth factor receptor (Homo sapiens) (P00533 whole entry, looked up): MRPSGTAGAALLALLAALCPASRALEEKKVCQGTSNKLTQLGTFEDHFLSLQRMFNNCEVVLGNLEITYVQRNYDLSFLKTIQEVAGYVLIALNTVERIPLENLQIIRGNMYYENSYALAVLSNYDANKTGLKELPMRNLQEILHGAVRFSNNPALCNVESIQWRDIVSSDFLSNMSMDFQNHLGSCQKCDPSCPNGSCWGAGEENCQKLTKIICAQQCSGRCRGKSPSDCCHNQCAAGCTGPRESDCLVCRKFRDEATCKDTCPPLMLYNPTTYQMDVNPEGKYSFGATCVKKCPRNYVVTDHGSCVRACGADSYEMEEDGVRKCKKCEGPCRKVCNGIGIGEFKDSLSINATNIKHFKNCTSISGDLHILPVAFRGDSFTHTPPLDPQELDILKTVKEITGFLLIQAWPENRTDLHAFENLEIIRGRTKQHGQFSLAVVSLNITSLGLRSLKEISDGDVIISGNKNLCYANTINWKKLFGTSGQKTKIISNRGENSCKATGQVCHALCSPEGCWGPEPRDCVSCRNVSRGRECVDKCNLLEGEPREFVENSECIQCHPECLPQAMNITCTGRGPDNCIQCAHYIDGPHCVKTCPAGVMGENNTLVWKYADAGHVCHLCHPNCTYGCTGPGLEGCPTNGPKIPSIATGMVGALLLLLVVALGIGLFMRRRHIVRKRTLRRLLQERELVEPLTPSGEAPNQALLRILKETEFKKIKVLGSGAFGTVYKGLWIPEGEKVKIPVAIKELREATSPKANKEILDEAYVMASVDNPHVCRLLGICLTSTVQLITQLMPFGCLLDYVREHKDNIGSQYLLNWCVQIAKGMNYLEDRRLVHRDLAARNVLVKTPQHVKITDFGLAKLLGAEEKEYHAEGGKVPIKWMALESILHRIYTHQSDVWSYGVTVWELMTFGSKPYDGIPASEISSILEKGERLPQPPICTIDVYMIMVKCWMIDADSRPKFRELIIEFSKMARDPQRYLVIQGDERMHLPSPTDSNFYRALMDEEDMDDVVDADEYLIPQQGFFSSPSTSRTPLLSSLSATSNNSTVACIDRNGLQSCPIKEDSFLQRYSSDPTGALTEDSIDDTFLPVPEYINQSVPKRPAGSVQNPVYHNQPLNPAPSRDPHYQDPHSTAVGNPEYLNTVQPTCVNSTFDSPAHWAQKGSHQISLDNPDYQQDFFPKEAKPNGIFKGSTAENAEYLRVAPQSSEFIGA
Chain of Fibroblast growth factor 10 (Homo sapiens) (O15520 whole entry, looked up): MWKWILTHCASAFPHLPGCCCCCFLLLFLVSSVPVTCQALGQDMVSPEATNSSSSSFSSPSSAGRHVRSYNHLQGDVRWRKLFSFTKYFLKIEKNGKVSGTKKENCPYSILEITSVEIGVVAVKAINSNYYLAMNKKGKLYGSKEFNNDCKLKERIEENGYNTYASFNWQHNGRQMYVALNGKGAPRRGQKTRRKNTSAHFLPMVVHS
Chain of Torsin-1A-interacting protein 1 (Homo sapiens) (Q5JTV8 whole entry, looked up): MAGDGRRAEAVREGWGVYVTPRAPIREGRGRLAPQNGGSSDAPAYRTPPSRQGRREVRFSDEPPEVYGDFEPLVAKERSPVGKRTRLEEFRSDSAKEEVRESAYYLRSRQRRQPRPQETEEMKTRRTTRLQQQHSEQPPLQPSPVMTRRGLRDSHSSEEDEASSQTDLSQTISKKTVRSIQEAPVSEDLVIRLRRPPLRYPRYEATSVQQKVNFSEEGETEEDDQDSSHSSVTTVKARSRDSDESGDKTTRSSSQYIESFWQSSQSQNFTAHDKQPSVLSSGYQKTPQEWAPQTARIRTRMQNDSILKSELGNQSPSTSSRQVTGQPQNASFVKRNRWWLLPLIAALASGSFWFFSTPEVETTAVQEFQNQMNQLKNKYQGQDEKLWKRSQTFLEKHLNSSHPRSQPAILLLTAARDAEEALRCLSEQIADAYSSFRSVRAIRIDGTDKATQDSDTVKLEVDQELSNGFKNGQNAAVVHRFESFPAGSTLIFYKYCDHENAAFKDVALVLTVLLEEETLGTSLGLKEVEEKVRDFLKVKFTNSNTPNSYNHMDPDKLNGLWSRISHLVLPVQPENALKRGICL

SMILES | composite z-score [1] | composite z-score [2] | composite z-score [3] | z-score [4] | composite z-score [5] | composite z-score [6] | composite z-score [7] | composite z-score [8] | composite z-score [9] | composite z-score [10] | composite z-score [11] | z-score [12] | composite z-score [13] | composite z-score [14] | composite z-score [15] | composite z-score [16] | composite z-score [17] | composite z-score [18] | composite z-score [19] | composite z-score [20]
COC(=O)C1=C(C)N(Cc2ccccc2)[C@]23O[C@](C(=O)OC)(C(=O)N2[C@@H]1c1ccccc1)[C@@H](C(=O)OC)[C@H]3C(=O)OC | -0.16 and 0.25 | -0.188 and -0.2 | -0.248 and -0.593 | -0.259 (inactive) and 0.0138 (inactive) | 0.393 and 0.372 | -0.969 and 0.317 | -0.574 and 0.608 | -1.14 and 0.664 | -0.0647 and 0.549 | 0.59 and 0.153 | -1.08 and 0.025 | -0.685 and 1.33 | -0.2 and 0.674 | -0.602 and 0.395 | -0.636 and -0.505 | -0.173 and -0.16 | -0.123 and -0.0553 | -0.394 and -0.255 | 0.118 and 0.409 | -1 and -0.239
CCN1C(=O)[C@H]2[C@H]3[C@H](O)[C@H](O)CC(=NNC(=O)OCc4ccc(OC)cc4)[C@H]3CC[C@H]2C1=O | 0.182 | 1.55 | 1.27 | -0.324 (inactive) | 0.178 | -0.152 | -0.698 | 0.0229 | -0.819 | 0.0193 | -0.432 | 0.182 | 0.261 | -0.222 | 0.161 | 0.0597 | 0.0611 | 0.664 | 0.537 | 0.379
C=C[C@@H](OC)[C@H](O)c1ccc(OC)c(O)c1 | -1.12 and 0.402 | -0.42 and -0.521 | -0.6 and -0.0832 | -0.984 (inactive) and -1.14 (inactive) | 0.146 and -0.514 | -0.374 and -0.669 | 0.526 and -1.08 | 0.878 and -0.9 | 0.131 and -0.539 | 1.27 and -0.492 | -0.306 and -0.0635 | 0.552 and -0.127 | 0.861 and -0.46 | -1.19 and -1.42 | -0.799 and -0.187 | -0.293 and -0.208 | -0.289 and -0.138 | -0.321 and -0.347 | 0.0742 and 0.111 | -0.397 and 0.989
C=CCN(CCCC)C(=O)C(c1cccs1)N(C(=O)/C=C\C(=O)O)c1ccc(CCO)cc1 (stereo not given) | -0.292 and 0.315 | 0.219 and -0.11 | 0.864 and 1.06 | 0.243 (inactive) and -0.284 (inactive) | -1.34 and -1.59 | -1.58 and -1.35 | -1.11 and -2.45 | -0.963 and -2.14 | -1.99 and -4.28 | -1.22 and -1.99 | -0.541 and -0.68 | -1.03 and 0.741 | -2.24 and -2.46 | -0.324 and -0.724 | 0.423 and 0.395 | -0.13 and -0.262 | -0.0904 and -0.276 | -0.0621 and -0.0827 | 1.13 and -0.803 | 0.749 and -2.47
CO[C@@H]1COC(=O)[C@H](Cc2ccccc2)NC(=O)CC=C[C@@H](C)[C@H](OC)COC(=O)[C@@H](C)NC(=O)CC=C[C@H]1C | 1.58 and 0.899 | -0.447 and -0.987 | -1.06 and -1.37 | -1.14 (inactive) and -1.29 (inactive) | 0.497 and 0.956 | 1.07 and 0.496 | 0.882 and 0.64 | 1.29 and 0.876 | 0.696 and 1.67 | 1.42 and 0.336 | 0.946 and 0.026 | -0.198 and 0.903 | 0.79 and 0.972 | -0.913 and -0.79 | -1.89 and -1.85 | -0.1 and -0.22 | -0.362 and -0.102 | -0.201 and -0.278 | 0.596 and -0.19 | -0.527 and -0.862
COC(=O)[C@H](C)NC(=O)CCC1CC(OC(=O)NCCc2ccc(F)cc2)CC2(CCCC(COC(=O)NCCCN3CCCC3=O)O2)O1 (stereo not given in full) | 1.07 | -0.0361 | 0.778 | -0.247 (inactive) | 1.14 | 1.28 | 0.597 | 1.36 | 1.44 | -0.0362 | 1.39 | -2.21 | 1.21 | 0.95 | -0.387 | -0.172 | 0.0278 | 0.33 | 1.05 | 1.14
CC(CO)N1C(=O)[C@@H]2C3C(=O)OCCC=C[C@H]3OC23C=CCN(Cn2nnc4ccccc42)C(=O)[C@@H]13 (stereo not given in full) | 1.07 and 1.47 | -0.26 and -0.125 | 0.683 and 0.303 | -0.0985 (inactive) and 0.148 (inactive) | -0.914 and 0.715 | -1.38 and -0.212 | -1.56 and -0.105 | -1.68 and -0.219 | -2.03 and -0.18 | -0.785 and 0.234 | -0.394 and 0.27 | -1.03 and 0.0704 | -0.985 and -0.403 | -0.184 and -0.298 | 0.73 and -0.573 | -0.25 and 0.0431 | -0.474 and 0.0062 | -0.0103 and -0.142 | -0.393 and 0.0141 | -0.652 and -0.332
COC(=O)[C@@]1(Cc2ccc(F)cc2)[C@H]2c3cc(C(=O)N4CCCC4)n(Cc4c(CO)[nH]cc(C)c4=O)c3C[C@H]2CN1C(=O)c1ccccc1 | 1.47 and 1.53 | 2.17 and -0.115 | 1.29 and 0.955 | -1.48 (inactive) and -0.107 (inactive) | 0.822 and 0.461 | -0.252 and 0.368 | 0.704 and -0.2 | 0.0376 and -0.36 | -0.198 and -0.57 | 1.02 and 1.31 | 0.866 and 0.952 | -1.31 and -1.38 | -0.0537 and -0.837 | 1.41 and 0.252 | 0.249 and 0.299 | 1.02 and 0.132 | 2.2 and 0.182 | 2.71 and 1.27 | 0.959 and 1.72 | 0.234 and -0.124
O=C1[C@H]2[C@H]3[C@H](O)[C@H](O)CC(=NOCc4ccccc4)[C@H]3CC[C@H]2C(=O)N1Cc1ccccc1 | 0.424 | -0.276 | -0.476 | -2.42 (inactive) | 0.185 | -0.601 | 0.486 | 0.606 | 0.737 | -0.201 | -0.424 | -0.44 | 0.552 | -0.0595 | -0.477 | -0.222 | -0.0772 | -0.182 | 0.197 | -0.0806
C[N+](C)(C)CCCCCCNC(=O)[C@H]1C[C@H]2C(=O)N[C@@H](CCCC[N+](C)(C)C)C(=O)N2[C@H]1c1cccc(OCCO)c1 | 1.73 and 1.42 | -0.0501 and 1.08 | -0.148 and 0.62 | -0.159 (inactive) and 0.257 (inactive) | 1.2 and 0.913 | 0.898 and 0.613 | 0.111 and 0.558 | 1.44 and 0.262 | 1.34 and 1.55 | 0.589 and 1.36 | 0.519 and 0.362 | 1.38 and 1.18 | 1.35 and 1.04 | -0.742 and -0.31 | -0.458 and 0.0972 | -0.0981 and -0.0478 | -0.291 and -0.167 | -0.0855 and 0.304 | 0.953 and 0.544 | 0.433 and -0.3
